Results reported in the supplement of paper PMC6411743.
± gives the standard deviation of the averaged measurements. About 6,500 targets were measured; listed, in parts, are those with the largest changes and a random draw of the rest.

Legend:
Experiment in all cases: NP40-soluble protein abundance relative to vehicle (solubility fold change) (ratio); higher = more soluble protein in presence of ATP
[1] = target: T1, I3L0H8|Q9NUU7|Q9NUU7-2 (UniProt Q9NUU7)
T1 sequence (whole entry): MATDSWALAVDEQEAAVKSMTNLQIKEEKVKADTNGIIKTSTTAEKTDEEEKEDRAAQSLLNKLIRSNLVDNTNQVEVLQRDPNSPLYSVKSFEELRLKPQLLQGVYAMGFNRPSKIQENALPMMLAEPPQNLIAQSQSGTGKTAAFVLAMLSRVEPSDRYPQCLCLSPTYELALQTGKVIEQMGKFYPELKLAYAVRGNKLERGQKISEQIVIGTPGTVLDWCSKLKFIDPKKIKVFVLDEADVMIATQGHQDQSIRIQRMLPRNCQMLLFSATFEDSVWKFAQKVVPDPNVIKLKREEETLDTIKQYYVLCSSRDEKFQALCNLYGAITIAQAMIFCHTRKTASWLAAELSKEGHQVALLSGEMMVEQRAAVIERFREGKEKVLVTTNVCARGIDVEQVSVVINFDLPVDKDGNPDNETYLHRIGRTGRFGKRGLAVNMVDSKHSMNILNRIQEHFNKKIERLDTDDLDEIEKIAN
Procedure, shortened: (§1)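 Data come from three independent experiments in which Dounce-homogenised Jurkat crude lysate was treated at eight concentrations from 0.1 to 10 mM. Treatment ran 10 min at room temperature and then 3 min at 37 °C, after which 0.8% NP40 and benzonase were added for 60 min at 4 °C before ultracentrifugation. The supernatant underwent TMT labelling and LC-MS/MS, and vsn-normalised intensities were expressed as fold change against the detergent-processed vehicle in each replicate.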

[2] = target: T2, J3KPS0|Q9NXW2 (UniProt Q9NXW2)
T2 sequence (whole entry): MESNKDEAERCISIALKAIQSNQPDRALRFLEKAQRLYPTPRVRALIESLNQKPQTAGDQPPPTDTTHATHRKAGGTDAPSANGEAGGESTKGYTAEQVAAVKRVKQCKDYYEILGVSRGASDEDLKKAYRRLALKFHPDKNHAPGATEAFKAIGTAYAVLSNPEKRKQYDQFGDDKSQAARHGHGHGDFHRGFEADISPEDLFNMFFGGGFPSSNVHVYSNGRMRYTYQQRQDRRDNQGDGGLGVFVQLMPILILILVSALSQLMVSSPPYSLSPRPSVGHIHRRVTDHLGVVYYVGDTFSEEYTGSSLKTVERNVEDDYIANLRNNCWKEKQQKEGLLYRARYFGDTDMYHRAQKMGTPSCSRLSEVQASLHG
Procedure, shortened: as §1

[3] = target: T3, SNAP23 (UniProt O00161)
T3 sequence (whole entry): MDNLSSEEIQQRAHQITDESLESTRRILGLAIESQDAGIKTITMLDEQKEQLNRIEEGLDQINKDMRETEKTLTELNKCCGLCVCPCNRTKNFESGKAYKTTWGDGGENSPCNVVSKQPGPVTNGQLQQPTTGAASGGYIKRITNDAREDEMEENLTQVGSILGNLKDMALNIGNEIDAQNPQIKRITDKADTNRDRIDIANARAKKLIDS
Procedure, shortened: as §1

[4] = target: T4, UniProt O14966|O14966-2
T4 sequence (whole entry): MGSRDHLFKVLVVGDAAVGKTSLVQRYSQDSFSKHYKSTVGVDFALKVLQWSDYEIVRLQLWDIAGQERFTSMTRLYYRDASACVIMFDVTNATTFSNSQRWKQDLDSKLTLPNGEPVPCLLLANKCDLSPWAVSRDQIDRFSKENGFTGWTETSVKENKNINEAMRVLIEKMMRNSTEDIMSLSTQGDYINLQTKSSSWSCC
Procedure, shortened: as §1

Nc1ncnc2c1ncn2[C@@H]1O[C@H](COP(=O)(O)OP(=O)(O)OP(=O)(O)O)[C@@H](O)[C@H]1O [adenosine triphosphate]
NP40-soluble protein abundance ([1]; concentration: 1mM): 1.03 ± 0.02
NP40-soluble protein abundance ([1]; concentration: 2mM): 1.03 ± 0.028
NP40-soluble protein abundance ([1]; concentration: 4mM): 1 ± 0.03
NP40-soluble protein abundance ([1]; concentration: 6mM): 1.02 ± 0.058
NP40-soluble protein abundance ([1]; concentration: 8mM): 1.02 ± 0.012
NP40-soluble protein abundance ([1]; concentration: 10mM): 1.02 ± 0.013
NP40-soluble protein abundance ([2]; concentration: 1mM): 0.902 ± 0.035
NP40-soluble protein abundance ([2]; concentration: 2mM): 0.898 ± 0.056
NP40-soluble protein abundance ([2]; concentration: 4mM): 0.867 ± 0.058
NP40-soluble protein abundance ([2]; concentration: 6mM): 0.846 ± 0.12
NP40-soluble protein abundance ([2]; concentration: 8mM): 0.845 ± 0.11
NP40-soluble protein abundance ([2]; concentration: 10mM): 0.833 ± 0.1
NP40-soluble protein abundance ([3]; concentration: 1mM): 0.944 ± 0.077
NP40-soluble protein abundance ([3]; concentration: 2mM): 0.947 ± 0.024
NP40-soluble protein abundance ([3]; concentration: 4mM): 0.943 ± 0.021
NP40-soluble protein abundance ([3]; concentration: 6mM): 1 ± 0.061
NP40-soluble protein abundance ([3]; concentration: 8mM): 0.921 ± 0.02
NP40-soluble protein abundance ([3]; concentration: 10mM): 0.883 ± 0.03
NP40-soluble protein abundance ([4]; concentration: 1mM): 0.995 ± 0.072
NP40-soluble protein abundance ([4]; concentration: 2mM): 1.01 ± 0.075
NP40-soluble protein abundance ([4]; concentration: 4mM): 0.958 ± 0.099
NP40-soluble protein abundance ([4]; concentration: 6mM): 1.03 ± 0.09
NP40-soluble protein abundance ([4]; concentration: 8mM): 0.99 ± 0.1
NP40-soluble protein abundance ([4]; concentration: 10mM): 1.01 ± 0.04
